# The list is not random: actives were taken first. Their share in the collection is about 19%.
# HT1080NT lethal: kills 2HG-producing HT-1080-NT fibrosarcoma cells; HT-1080-NT fibrosarcoma viability, CellTiter-Glo ATP luminescence, 48 h; Potency, µM (highest dose often 46.1 µM), for the others: top-dose activity, negative = less viability, hits mostly cytotoxic; 360,000 tested, 1.6% active; AID 686970;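 also: NT is the 2HG producing partner of a matched IDH1 knockdown line; 0% = DMSO-treated cells and -100% = media-only wells without cells; nearly all actives have a fitted effect of over 55% in size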
#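 750 cells/well, RPMI + 5% FBS; 2 h settle, compound pin-transfer, 48 h at 37 degrees C. CellTiter-Glo 10 min RT, luminescence. Normalized to DMSO and media-only wells.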
# TDP1 cell CPT: growth inhibition of DT40 Tdp1-/-;hTDP1 cells with camptothecin (screen for TDP1 inhibitors); chicken DT40 Tdp1-/-;hTDP1 cells + 20 nM CPT, ATP luminescence, 48 h; Potency, µM (doses to about 46.2 µM), inactives show at the highest dose activity change, negative = growth inhibition, most hits filed as inhibitors; AID 686979; 420,000 tested, 12% active; also: nearly all actives have a fitted effect of over 55% in size
#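 Chicken DT40 Tdp1-/- cells complemented with human TDP1, 400 cells/well, exposed to compounds plus 20 nM camptothecin for at least 48 h at 37 C; viability read as ATP content by CellTiter-Glo luminescence.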
# TDP1 cell noCPT: qHTS for Inhibitors of human tyrosyl-DNA phosphodiesterase 1 (TDP1): qHTS in cells in absence of CPT; DT40 Tdp1-/- hTDP1 cells, no CPT, ATP luminescence, 48 h; Potency, µM (series often up to 46.2 µM), for the others: at the top dose activity change, negative = growth inhibition, hits mostly inhibitors; 420,000 tested, 15% active; AID 686978, 2013; also: nearly all actives have a fitted effect of over 55% in size
#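 DT40 Tdp1-/-;hTDP1 cells, no CPT (DMSO vehicle only), 400 cells/well; compounds pin-transferred; ≥48 hr, 37 °C; CellTiter-Glo 30 min RT dark, luminescence read.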
# KB-3-1 cytotox: kills parental KB-3-1 adenocarcinoma cells; KB-3-1 viability, CellTiter-Glo ATP luminescence, 72 h; Potency, µM (titrated, usually from 46.1 µM), actives largely listed as cytotoxic; 400,000 tested, 1.4% active; AID 1347075; also: nearly all actives have a fitted effect of over 60% in size
#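 72 h, 37 °C compound treatment of KB-3-1 parental cells; CellTiter-Glo added, 10 min, luminescence read. Data corrected against DMSO-only plates and normalized before curve fitting.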
# HT1080 IDH1KD tx: toxicity to HT-1080 IDH1 knockdown cells (counter line). AID 686971. HT-1080 IDH1 knockdown viability, ATP luminescence, 48 h. Potency, µM (doses to about 46.1 µM), for the others: top-dose activity, negative = toxicity, usual class: cytotoxic. 360,000 tested, 2% active;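 also: 0% = DMSO wells and -100% = cell-free medium wells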
#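 Luminescent ATP read-out (CellTiter-Glo, 10 min at room temperature) after 48 h compound exposure at 37 °C gave viability of IDH1-knockdown HT-1080 cells. Activity was normalised to DMSO and cell-free wells, then fitted as concentration-response curves.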
# KB-V1 cytotox: kills drug-selected multidrug resistant KB-V1 cells; KB-V1 MDR cells viability, CellTiter-Glo, 72 h; Potency, µM (series often up to 46.1 µM), most hits filed as cytotoxic; 400,000 tested, 3.4% active; AID 1347076; also: nearly all actives have a fitted effect of over 60% in size
#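 Cytotoxicity via CellTiter-Glo luminescence after 72 h compound exposure at 37 degrees C. Cells: drug-selected KB-V1 line, DMEM phenol-red free plus 10% FBS. Compounds tested at multiple concentrations; normalized data fitted to concentration-effect curves.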
# The depositor's hits bear a star; i = inactive; u = inconclusive; x = not tested or not shown. Calls follow the shape of the dose curve; as a rule, active = well fitted curve in the direction sought with a large enough effect; inconclusive = small, poorly fitted or top-dose-only effect, or another doubt; inactive = no such curve, though single readings can be large; an effect the other way counts as inactive or inconclusive. Unless noted, % is scaled to controls: 0 for no effect and ±100 for the full control effect; potency is read from the fitted curve at half-maximal effect.
SMILES,HT1080NT lethal,TDP1 cell CPT,TDP1 cell noCPT,KB-3-1 cytotox,HT1080 IDH1KD tx,KB-V1 cytotox
COc1ccc(OC)c(C2=CC(=O)C[C@H](c3ccc4c(c3)OCO4)C2)c1,u,7.3µM*,10µM*,10µM*,u,u
Cc1nc2ccccc2c2nc(NC(=O)C(F)(F)F)nn12,-16%,26%,-11%,i,-18%,i
Cc1ccc(-n2ncc(C(=O)N3CCN(c4ccccn4)CC3)c2C2CCN(C(=O)OC(C)(C)C)CC2)cc1C,x,-10%,-16%,i,x,i
O=C1NC2(CCN(Cc3ccccc3)CC2)Oc2ccccc21,0%,-7%,-20%,i,-8%,i
COc1ccc(-c2csc(NC(=O)CCS(=O)(=O)c3ccccc3)n2)c(OC)c1,u,u,8.2µM*,u,u,u
CC(C)N(Cc1nnc(-c2ccccc2Cl)o1)C(=O)COc1cccc(Cl)c1,-5%,-24%,u,i,1%,u
O=C(CSc1nc2c(c(C(F)(F)F)n1)CCc1ccccc1-2)NCc1ccco1,3%,16µM*,26µM*,i,15%,i
COc1ccc(NC(=O)Cn2c(SCc3ccc(C)cc3)nc3cccnc32)c(OC)c1,x,15µM*,u,x,x,x
CCOc1ccccc1C(=O)Nc1ccc2nc3c(c(Nc4ccc(OC)c(OC)c4)c2c1)CCCC3,x,4.1µM*,5.2µM*,u,x,u
COc1cc(OC)c(OC)cc1/C=N/NC(=O)c1ccc(=O)n(C)c1,10%,-21%,-23%,i,14%,i
C(=Nc1ccc(Nc2ccccc2)cc1)c1ccc2ccccc2c1,0%,13µM*,12µM*,i,-5%,i
COCC(=O)Nc1ccc2c(c1)[C@@H]1C[C@H](CC(=O)NCc3cccc(F)c3)O[C@@H](CO)[C@@H]1O2,15%,-23%,-19%,i,13%,u
CCOC(=O)[C@H]1[C@H]2COc3ccc(Cl)cc3[C@@H]2N2C(=O)CN(Cc3ccco3)C(=O)[C@@]12C,0%,26µM*,u,i,2%,i
COc1ccc(CCNC(=O)c2c(C)oc3ncn(CC(C)C)c(=O)c23)c(OC)c1,x,16µM*,16µM*,i,x,i
CCC(C)Sc1ccc([C@@H]2[C@@H]3C(=O)N(C)C(=O)[C@@H]3[C@]3(C(=O)OC)CCCCN23)cc1OC (some centres not stated),2%,u,18µM*,i,-15%,i
CCC(C)NC(=O)c1cnn2c1NC(c1cccs1)CC2C(F)(F)F (configuration not stated),-6%,-10%,-28%,i,-3%,i
Cc1ccc(NC(=O)CNC(=O)c2ccco2)nc1,29%,1%,21%,i,23%,u
CCCCCCn1cc(CN2CC(N3CCN(Cc4cccc(C)c4)CC3)CS2(=O)=O)nn1 (configuration not stated),-4%,u,23µM*,i,-17%,i
CC(C)c1cccc(C(C)C)c1NC(=S)Nc1cccc(Cl)c1,7%,u,21µM*,i,0%,u
CC(=O)c1cccc(OC(=O)C2=CC=CN3CCS(=O)(=O)N=C23)c1,4%,1%,12%,i,5%,i
C[C@H](CO)N1C[C@H](C)[C@@H](CN(C)CC2CCCCC2)Oc2c(NS(=O)(=O)c3ccc(F)cc3)cccc2C1=O,7%,u,-18%,i,9%,i

# Screens: PubChem, National Center for Advancing Translational Sciences (NCATS)
